# Assay results: PubChem BioAssay (NCI)
# Compounds without any hit were thinned out: in the full panel of roughly 83,000, 20% have a hit.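 Results are percent growth after 48 hours of single-concentration exposure. 100 means growth as in untreated cells, lower positive values show inhibition; negative values down to -100 show cell death.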 A number with no mark means an inactive call. The source made the active and inactive calls. The calls were made as follows: active = growth percent below 10; inactive = the rest.
# Columns and labels:
# Assay in all cases: NCI-60 one-dose screen, 48 h (100 = growth as untreated, 0 = no growth, -100 = all killed)
# Details in all cases: 10 µM unless noted
# T-47D breast = test system: T-47D breast
# BT-549 breast = test system: BT-549 breast
# MDA-MB-435 melanoma = test system: MDA-MB-435 melanoma
# SW-620 colon = test system: SW-620 colon
# MCF7 breast = test system: MCF7 breast
# HCT-116 colon = test system: HCT-116 colon
# HCC-2998 colon = test system: HCC-2998 colon
# KM12 colon = test system: KM12 colon
SMILES,growth (T-47D breast),growth (BT-549 breast),growth (MDA-MB-435 melanoma),growth (SW-620 colon),growth (MCF7 breast),growth (HCT-116 colon),growth (HCC-2998 colon),growth (KM12 colon)
C=C(C)[C@@H]1CC[C@]2(CO)CC[C@]3(C)[C@H](CC[C@@H]4[C@@]5(C)CCCNC(C)(C)[C@@H]5CC[C@]43C)[C@@H]12,36.5%,77.1%,13.5%,-66.5% (active),-12.6% (active),-78.9% (active),-5.02% (active),23.2%
O=C(N=Nc1c(O)[nH]c2ccc(F)cc12)c1cc2ccccc2[nH]1,88.2%,90.2%,99.6%,105%,90.1%,93.5%,100%,102%
COc1cc(OC)cc(C2C3=C(COC3=O)Nc3cc(OC)ccc32)c1 (stereo not given),68.8%,-2.09% (active),-30% (active),26.6%,15.7%,1.55% (active),1.15% (active),-3.49% (active)
C#Cc1cccc(NC(=O)Nc2cccc(N=C=S)c2)c1,100% [8.25 µM],102% [8.25 µM],97.3% [8.25 µM],104% [8.25 µM],86.1% [8.25 µM],95.5% [8.25 µM],105% [8.25 µM],106% [8.25 µM]
O=C1CCCN1c1cccc2cccnc12,97.5%,109%,100%,101%,93.3%,102%,86.7%,102%
Clc1ccc(N2N=C(c3cccc(Nc4ccncc4)c3)CC2c2ccc3c(c2)OCO3)cc1 (stereo not given),82.2%,87.1%,-77.6% (active),-78.6% (active),-17.4% (active),18.4%,1.72% (active),2.3% (active)
CCn1ccnc1C(=O)/C=C/c1ccc(CC(=O)Nc2ccc(F)cc2)cc1,24.5%,4.63% (active),20%,6.04% (active),25.2%,1.33% (active),78.8%,-14.3% (active)
Cn1c(COC(=O)NCCN2CCOCC2)nc2c(N3CCOCC3)nc(-c3ccccc3)nc21,-28.9% (active),-66.4% (active),-87.4% (active),-76.9% (active),-59% (active),-80.9% (active),-53.8% (active),-5.33% (active)
O=S(=O)(NCCNc1nccc(-c2c(-c3ccc(F)c(O)c3)nc3occn23)n1)c1ccccc1,71.9%,80.8%,28.1%,63.5%,36.5%,22.6%,62.1%,52.6%
CCOC(=O)c1cnc2c(cnn2CC)c1NN=C(C)C,87.7%,91%,108%,104%,88.7%,86.5%,94.9%,96.5%
O=S(=O)(c1ccccc1)N1CCCc2ccccc21,96.5%,110%,110%,104%,96.8%,105%,103%,100%
CCOC(=O)C1=C(C)NC(C)=C(C(=O)OCC)C1c1cc(Br)c(O)c(OC)c1,43.8%,15.3%,-33.7% (active),24.6%,29.3%,24.5%,63.6%,23.6%
Cc1ccc2nc3c(cc2c1)CSc1nnc(-c2ccc[nH]c2=S)n1N3,90.8%,97.4%,88.2%,102%,94.4%,92.5%,107%,99.7%
C[C@]12CCc3nc(Nc4cccc(O)c4)sc3C1=CC[C@@H]1[C@@H]2CC[C@]2(C)/C(=N\NC(N)=S)CC[C@@H]12,19.5%,7.62% (active),5.53% (active),-50% (active),-39.3% (active),-61.8% (active),65.3%,13.5%
Cc1[nH]n(C(=O)c2ccncc2)c(=O)c1N=Nc1ccc(F)c(Cl)c1,99.7%,103%,112%,99.8%,92.1%,103%,110%,105%
N/C(=N\N=C\c1cc2ccccc2s1)N/N=C/c1cc2ccccc2s1,95.5%,78.5%,106%,103%,82.7%,-69.7% (active),103%,103%
COc1ccccc1N1CCN(C(=O)c2ccc3nc(NC(=O)c4ccc(NCCc5ccccc5)c([N+](=O)[O-])c4)sc3c2)CC1,73.2%,80.3%,89.4%,75.1%,70.8%,57.7%,110%,79%
FC(F)(F)Oc1cccc(-c2cc(NCCCCCCNc3cc(-c4cccc(OC(F)(F)F)c4)nc4ccc(N5CCCC5)cc34)c3cc(N4CCCC4)ccc3n2)c1,-46.4% (active),105%,-87.6% (active),-78.8% (active),-64.7% (active),-66.6% (active),-85.3% (active),-90.4% (active)
COc1cc(NCCCN(CC(C)C)C2CCCC2)c2ncccc2c1,29.9%,75.6%,89.2%,41.4%,0.473% (active),37.8%,92.4%,93%
C=C1C(=O)O[C@H]2[C@H]1CC/C(CNC(=O)/C=C/c1ccccc1F)=C\CC[C@@]1(C)O[C@@H]21,-0.591% (active),-6.02% (active),23.1%,-54.3% (active),-12.3% (active),-34.9% (active),50.4%,74.2%
CC(C)Cc1ccc(C(C)C(=O)NCc2c[nH]c3ccc(Cl)cc23)cc1 (stereo not given),69.8%,88.8%,66.6%,90.9%,89.5%,85.9%,103%,83.5%
C/C(=C(/c1ccccc1)c1ccc(OCC(O)CN2CCOCC2)cc1)c1ccccc1 (stereo not given),60.3%,93.3%,90.7%,88.6%,84.2%,46.3%,102%,63.6%
COc1ccc(Cn2nc(-c3ccccc3)c3c2CCc2cnoc2-3)cc1,43.4%,82.1%,28.4%,83.2%,72.6%,65.4%,67.4%,56.8%
C=C(C)[C@@H]1CC[C@]2(C(=O)NCCCN(CCC#N)CCC#N)CC[C@]3(C)[C@H](CC[C@@H]4[C@@]5(C)CCC(=O)C(C)(C)[C@@H]5CC[C@]43C)[C@@H]12,102%,95.5%,105%,101%,92.8%,97.3%,108%,104%
C[C@H]1[C@H](C)CC[C@]2(CO)CC[C@]3(C)C(=CC[C@@H]4[C@@]5(C)Cc6c([nH]c7ccccc67)C(C)(C)[C@@H]5CC[C@]43C)[C@H]12,68.3%,85.2%,90.3%,96.2%,74.1%,61.5%,86%,73.8%
COc1ccc(C(=O)c2cc3c(N)c(C(=O)Nc4cccc(Br)c4C)sc3nc2C)cc1,54.6%,33.5%,-10.4% (active),23.4%,17.5%,6.78% (active),18.1%,11.3%
Cc1cc2nc(-c3ccccc3)c(-c3ccccc3)nc2cc1C,86.5%,97.5%,93%,99%,88.9%,91.4%,104%,104%
CCOC(=O)N1CCN(CCCCl)CC1,103%,99.5%,103%,107%,97.7%,93.8%,101%,105%
Fc1ccc(C2CC(c3cccc(Nc4ccncc4)c3)=NN2c2cc(Cl)cc(Cl)c2)cc1 (stereo not given),74.6%,104%,-22.5% (active),-85.2% (active),-25.6% (active),98.8%,19.1%,-35.7% (active)
CC1(C)CCCN1CCCN1c2ccccc2Sc2ccc(Cl)cc21,68.5%,56.3%,51.5%,79.9%,45.3%,33.3%,56.7%,56.1%
